Assay results taken from PMC4242493, “Sequence specificity incompletely defines the genome-wide occupancy of Myc”.
The full ranking holds about 33,000 sequences; the median of “normalized occupancy” is about 0.075, and the highest 2% start at about 0.095. This is one part of a sample in which the highest values are shown more often than they occur.

target: MaxL homodimer (Homo sapiens, UniProt P61244 1-160); test: universal protein-binding microarray (PBM); PBS-based mixture, 10 nM His-tagged protein dimer, 2% milk, 200 ng/uL BSA, 50 ng/uL salmon testes DNA, 0.02% TX-100; detection with Alexa 488 anti-His antibody;; high values mean tight binding; details: protein: recombinant; tags: C-terminal His-tag (pET21a); chain copies: 2; dsDNA, one strand shown
Outline: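 His-tagged protein dimer at 10 nM was incubated on Agilent 4 x 44 K arrays with the 'all 10-mer' universal design. Bound protein was tagged with 10 ng/μL fluorophore-conjugated anti-His antibody, and arrays were scanned on a GenePix 4400A. Binding occupancy for each 8-mer is its fluorescence intensity normalised to the highest-ranked 8-mer's intensity.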

MaxL homodimer, sequence (P61244 whole entry): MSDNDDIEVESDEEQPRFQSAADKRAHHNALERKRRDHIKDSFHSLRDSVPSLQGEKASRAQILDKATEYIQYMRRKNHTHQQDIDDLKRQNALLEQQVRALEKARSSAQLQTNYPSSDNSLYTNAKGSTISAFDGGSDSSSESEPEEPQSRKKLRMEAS

Sequence	binding signal
AGACATGC	0.102 normalized occupancy
GATGTGGC	0.0839 normalized occupancy
AATATGTA	0.0801 normalized occupancy
CATCTCAA	0.0793 normalized occupancy
GACATTGA	0.078 normalized occupancy
ATTTGAGA	0.0896 normalized occupancy
AAACACGG	0.0741 normalized occupancy
CTTGGTCC	0.0723 normalized occupancy
CACCACGG	0.0774 normalized occupancy
ACCACATC	0.0807 normalized occupancy
TACTAATA	0.0814 normalized occupancy
AAACGTGA	0.099 normalized occupancy
CACTTCGG	0.0755 normalized occupancy
ACCATGAC	0.0839 normalized occupancy
GATGCAAA	0.0761 normalized occupancy
CCGCACGA	0.0824 normalized occupancy
CATGAGTA	0.0969 normalized occupancy
ATGATTTA	0.079 normalized occupancy
ATTTACGC	0.0786 normalized occupancy
AAGCATCT	0.0778 normalized occupancy
ATGCCCCA	0.0786 normalized occupancy
AAACGTAA	0.0743 normalized occupancy

Sequence	binding signal
ACCTGGCT	0.0765 normalized occupancy
CCATGCGG	0.145 normalized occupancy
TATGAATA	0.0823 normalized occupancy
ACCGGTAG	0.0719 normalized occupancy
AATGCTGG	0.0789 normalized occupancy
AGCTACAA	0.0722 normalized occupancy
GACGCTAC	0.0742 normalized occupancy
AACCATGT	0.0862 normalized occupancy
AGTAGTAA	0.0731 normalized occupancy
AGTATGTC	0.0803 normalized occupancy
CGATTAAG	0.0743 normalized occupancy
ATGTCACA	0.0852 normalized occupancy
AACGCGTG	0.123 normalized occupancy
TAGCGTGA	0.0905 normalized occupancy
AACGTGGT	0.125 normalized occupancy
GAAAGCGC	0.0724 normalized occupancy
ACGTGATG	0.103 normalized occupancy
AATGCGGA	0.0802 normalized occupancy
AAACATGC	0.0937 normalized occupancy
ATCGTCGA	0.0747 normalized occupancy
CCACGCGA	0.131 normalized occupancy
GATCACGA	0.0786 normalized occupancy

Sequence	binding signal
AACAGCGA	0.0748 normalized occupancy
GGCATGCC	0.0932 normalized occupancy
CCACATGC	0.163 normalized occupancy
CGCCACGC	0.0953 normalized occupancy
CGGCATCC	0.078 normalized occupancy
GTACGGAA	0.0756 normalized occupancy
AGCACGTA	0.0853 normalized occupancy
CAATGTGC	0.0924 normalized occupancy
ACATGGTG	0.0914 normalized occupancy
CTAGAAGA	0.0731 normalized occupancy
GTGAGTGA	0.0775 normalized occupancy
AGTGCACA	0.0838 normalized occupancy
CTTCGTGC	0.0757 normalized occupancy
AACGTGAA	0.0849 normalized occupancy
GAATTCTA	0.0768 normalized occupancy
AGCTCCAT	0.0804 normalized occupancy
AGCATCTC	0.0746 normalized occupancy
CACACGTG	0.553 normalized occupancy
ACATGTAC	0.0958 normalized occupancy
AGATGTGA	0.085 normalized occupancy
CACGTGAG	0.245 normalized occupancy
CGATTTCA	0.072 normalized occupancy

Sequence	binding signal
GATGAGGC	0.0786 normalized occupancy
ACGACGAG	0.0759 normalized occupancy
CCACGCAG	0.0904 normalized occupancy
CAATTATG	0.0802 normalized occupancy
AAGATCTT	0.0757 normalized occupancy
ACACGTTG	0.128 normalized occupancy
ATGACGCG	0.0781 normalized occupancy
AACAGCAT	0.087 normalized occupancy
AGCACACA	0.0906 normalized occupancy
CTTTGACC	0.0868 normalized occupancy
ATGATGGC	0.0855 normalized occupancy
ACACCTGT	0.0912 normalized occupancy
ATATGGGA	0.0957 normalized occupancy
CTATAGTA	0.0737 normalized occupancy
TATGCTAA	0.0798 normalized occupancy
CATGCATC	0.0997 normalized occupancy
CACGTTAA	0.0921 normalized occupancy
ACCACAAA	0.0758 normalized occupancy
GTACTACA	0.0864 normalized occupancy
AAACACGT	0.106 normalized occupancy
CGCCACAA	0.076 normalized occupancy
